In the library only some 6.9% were active in any assay of this set; here they are far more common.
BAZ2B block – BAZ2B (human) inhibition | Q9UIF8 | AlphaScreen BAZ2B-H3K14Ac peptide displacement | Potency, µM (titrated, usually from 114 µM), for inactives: at the top dose activity change, negative = inhibition, hits mostly inhibitors | 360,000 compounds, 4.4% hits | AID 504333; further: on the % scale 0 is the no-effect control and ±100 the full control effect; nearly all actives have a fitted effect of over 60% in size
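BAZ2B (50 nM) with biotin-H3(5-23)K14Ac peptide (50 nM) in PBS pH 7.4, 0.01% Tween-20, preformed 30 min, then compound 30 min at room temperature; top concentration 110uM. AlphaScreen streptavidin donor/nickel chelate acceptor beads (10 ug/mL final), 20 min dark, signal read.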
VDR inh – blocks the human vitamin D receptor; P11473; VDR-SRC2-3 peptide fluorescence polarization, 2 h; Potency, µM, for inactives: max response, negative = inhibition, actives largely listed as inhibitors; 400,000 compounds, 0.93% hits; further: on the % scale 0 is the no-effect control and ±100 the full control effect
Target sequence (P11473 whole entry, looked up): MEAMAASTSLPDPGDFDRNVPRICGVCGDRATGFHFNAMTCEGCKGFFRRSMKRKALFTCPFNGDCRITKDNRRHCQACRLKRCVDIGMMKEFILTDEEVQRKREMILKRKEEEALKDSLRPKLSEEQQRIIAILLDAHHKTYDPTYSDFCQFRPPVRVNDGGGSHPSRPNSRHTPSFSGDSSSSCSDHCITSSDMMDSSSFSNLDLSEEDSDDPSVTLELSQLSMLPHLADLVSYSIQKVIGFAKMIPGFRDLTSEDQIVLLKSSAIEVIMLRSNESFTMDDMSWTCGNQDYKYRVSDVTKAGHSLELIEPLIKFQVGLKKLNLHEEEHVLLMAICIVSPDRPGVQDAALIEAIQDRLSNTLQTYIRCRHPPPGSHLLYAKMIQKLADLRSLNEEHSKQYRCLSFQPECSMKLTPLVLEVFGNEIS
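The screen uses fluorescence polarization to detect compounds that interfere with recruitment of the SRC2-3 coactivator peptide to VDR; plates are read after 2 h at room temperature.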
JMJD2A Tudor inh – blocks the human JMJD2A Tudor domain | 390,000 compounds, 4.4% hits | AlphaScreen JMJD2A-Tudor / H3K4me3 peptide binding | Potency, µM (series often up to 114 µM), for the others: at the top dose activity change, negative = inhibition, hits mostly inhibitors | O75164 | AID 504339; further: on the % scale 0 is the no-effect control and ±100 the full control effect; nearly all actives have a fitted effect of over 50% in size
PLK1 PBD block – inhibitors of human PLK1 polo-box domain binding. P53350. Plk1 PBD binding of FITC phosphopeptide, fluorescence polarization. Potency, µM, for inactives: max response, negative = inhibition, most hits filed as inhibitors. AID 720504. 360,000 compounds, 2.8% hits; further: series mostly up to about 57 µM; on the % scale 0 is the no-effect control and ±100 the full control effect; nearly all actives have a fitted effect of over 65% in size
HP1b chromo inh – inhibitors of HP1-beta chromodomain binding to methylated histone tails; AlphaScreen HP1-beta / biotin-H3K9me3 peptide binding; 390,000 compounds, 0.56% hits; AID 540317; Potency, µM (doses to about 114 µM), for the others: at the top dose activity change, negative = inhibition, actives largely listed as inhibitors; further: nearly all actives have a fitted effect of over 70% in size
Target sequence (P83916 whole entry, looked up): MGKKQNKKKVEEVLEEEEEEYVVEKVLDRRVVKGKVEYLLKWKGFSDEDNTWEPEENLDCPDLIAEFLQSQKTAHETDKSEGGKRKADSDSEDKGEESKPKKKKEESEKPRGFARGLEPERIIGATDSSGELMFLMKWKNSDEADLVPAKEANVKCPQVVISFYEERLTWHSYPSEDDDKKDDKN
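HP1-beta protein (50 nM final) preincubated 30 min at room temperature with biotinylated H3(1-18)K9me3 peptide (50 nM) in PBS pH 7.4, 0.01% Tween-20, then compound added for 30 min. AlphaScreen streptavidin donor/nickel chelate acceptor beads (10 ug/mL final), 30 min dark, luminescence read.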
L3MBTL1 inh – L3MBTL1 (human) inhibition | 230,000 compounds, 0.66% hits | AID 485360 | AlphaScreen L3MBTL1–H3K9me1 peptide binding | Potency, µM (top dose mostly 57.1 µM), for the others: at the top dose activity, negative = inhibition, usual class: inhibitors | Q9Y468; further: on the % scale 0 is the no-effect control and ±100 the full control effect; nearly all actives have a fitted effect of over 60% in size
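AlphaScreen assay: L3MBTL1 (50 nM final) was preincubated 30 min at room temperature with biotinylated H3(1-15)K9me1 peptide (75 nM final), then 30 min with library compounds; streptavidin donor and nickel chelate acceptor beads (10 ug/mL final) added, 30 min dark.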
An asterisk follows results filed as active; ? = inconclusive; nt = no result shown; [ ] = dose if it differs, or a comment. The call rests on the fitted dose curve; in most records, active means well fitted curve in the direction sought with a large enough effect; inconclusive means small, poorly fitted or top-dose-only effect, or another doubt; inactive means no such curve, though single readings can be large; an effect the other way counts as inactive or inconclusive. Potency means the concentration at half of the fitted maximal effect.

SMILES | BAZ2B block | VDR inh | JMJD2A Tudor inh | PLK1 PBD block | HP1b chromo inh | L3MBTL1 inh
COc1ccc(OCC(=O)Nc2ccccc2C(=O)OCc2cc(=O)n3nc(C)sc3n2)cc1 | -9.7% | 12.0% | -8.3% | nt | 1.2% | nt
O=[N+]([O-])c1cc(S(=O)(=O)Nc2ccccc2)ccc1NCc1ccccc1 | ? | 12.3% | ? | -0.2% | -32.8% | -19.2%
Cc1ccc(C)c(S(=O)(=O)Nc2ccc(O)c(C(=O)O)c2)c1 | nt | ? | -31.1%[57.1 µM] | 29.9µM* | ? | -2.4%
CCC(C)(C)c1ccc2c(c1)C(=O)c1ccccc1C2=O | 31.6µM* | ? | 31.6µM* | -4.2% | ? | -23.3%
COc1ccc(OC)c(CN2CCN(C(=O)c3cccc(S(=O)(=O)Nc4ccccc4OC)c3)CC2)c1 | ? | -11.7% | -35.6% | -5.0% | -11.0% | -8.2%
CC(=O)c1c(C)[nH]c(C(=O)CSc2nnc(-c3ccc(Cl)cc3)n2CC2CCCO2)c1C (stereo not drawn) | -9.8% | 3.7% | 79.4µM* | -11.5% | 9.0% | nt
COc1ccccc1NCc1cccn1-c1nnc(N2CCCCCC2)s1 | -2.5%[57.1 µM] | 6.2% | 44.7µM* | nt | -12.6% | nt
CCC(CC)C(=O)Oc1c(Sc2ccccc2[N+](=O)[O-])c(C)nn1C(C)(C)C | ? | 8.8% | -35.2% | -4.2% | ? | -10.2%
COc1ccc(/C=N/n2c(-c3ccc(C)cc3)n[nH]c2=S)cc1OC | -6.2% | -11.7% | 7.94µM* | -9.3% | 27.8% | 1.2%
COCCCN(C(=S)Nc1cc(Cl)cc(Cl)c1)C(C)c1ccncc1 (stereo not drawn) | 4.1% | ? | -22.9% | 21.2µM* | -4.4% | -2.4%
COCCNC(=O)C1CCCN(S(=O)(=O)c2cccc3nsnc23)C1 (stereo not drawn) | 22.5% | -10.0% | -9.7% | -11.4% | 42.7% | nt
COc1ccc2nc(NC(=O)c3nc(S(=O)(=O)Cc4ccccc4)ncc3Cl)sc2c1 | -9.2% | 2.1% | -29.6% | nt | 58.7% | nt
Nc1cc(N)nc(SCc2cc(=O)oc3cc4c(cc23)CCC4)n1 | -31.5% | -19.2% | ? | 26.7µM* | ? | nt
CC(C)Oc1ccc(C(CC(=O)O)NC(=O)c2cccs2)cc1 (stereo not drawn) | -2.1% | 3.6% | -7.7% | -3.7% | 28.3% | nt
COc1cc(C(c2c(C)[nH][nH]c2=O)c2c(C)[nH][nH]c2=O)cc([N+](=O)[O-])c1O | ? | -15.1% | 44.7µM* | 26.7µM* | ? | nt
OC(CN1CCC(Cc2ccc(F)cc2)CC1)c1ccc(Cl)cc1 (stereo not drawn) | nt | 1.2% | nt | nt | nt | nt
Brc1ccccc1OCCNCc1ccccc1 | 50.1µM* | 6.1% | ? | -3.6% | ? | nt
O=C1CCCC2=C1Sc1ccccc1N2 | 44.7µM* | 5.7% | -35.9% | -21.1% | -21.4% | -19.0%
CN(C)c1ccc(NC(=O)CSC2=Nc3ccccc3C3=NC(CC(=O)NCc4ccccc4)C(=O)N23)cc1 (stereo not drawn) | -36.2% | 3.5% | ? | nt | 10.1% | nt
Clc1cc2cccnc2c2ccccc12 | 63.1% | -10.5% | 28.4% | ? | 70.5% | 18.5%
Cc1cccc(C(=O)n2c(=S)nc3cc(C)ccn32)c1 | -40.4% | -19.0% | 39.8µM* | 21.2µM* | -14.7% | -17.2%
C/C=C/C=C/C(=O)N1CC[C@]23c4ccccc4N[C@H]4N(C)c5cccc6c5[C@]42CCN([C@H]6C2OC2(C)C)[C@H]13 (stereo partly drawn) | 50.1µM* | 1.1% | 50.1µM* | 1.7% | -32.4% | nt
COc1ccc2nc(-c3ccco3)c(-c3ccco3)nc2c1 | 50.1µM* | ? | ? | ? | -18.7% | nt
O=C(Nc1ccc(Oc2ccc(C(=O)O)c(C(=O)O)c2)cc1)c1cccs1 | -5.9% | -5.8% | -1.7% | -1.9% | 29.6% | -2.8%
CC(C)(C)c1nnc(NS(=O)(=O)c2ccc(F)cc2)s1 | nt | 79.4µM* | -29.5% | 9.47µM* | ? | nt
SMILES | BAZ2B block | VDR inh | JMJD2A Tudor inh | PLK1 PBD block | HP1b chromo inh | L3MBTL1 inh
Fc1ccc(-n2c(-c3ccco3)n[nH]c2=S)cc1 | -22.5% | 2.6% | 6.31µM* | -6.6% | 15.1% | nt
CCOC(=O)C(C)N1C(=O)S/C(=C\c2ccc(-c3ccccc3C(=O)O)o2)C1=O (stereo not drawn) | 25.1µM* | -18.1% | 22.4µM* | ? | ? | nt
CN(Cc1ccco1)C(=O)c1ccc2c(c1)N(Cc1ccccc1F)C(=O)c1ccccc1S2 | -19.4% | 0.9% | ? | nt | 11.4% | nt
COc1ccccc1C(CNc1ncccc1[N+](=O)[O-])N(C)C (stereo not drawn) | -13.0% | 2.5% | -22.3% | 0.8% | -8.1% | nt
COc1ccc(-c2noc(CC(=O)Nc3ccc(Br)cc3C)n2)cc1 | -27.1% | 12.6% | -9.2% | nt | 37.5% | nt
N#CCCn1cc(/C=N/N=C2\NC(=O)C(CC(=O)O)S2)c(-c2ccc(F)cc2)n1 (stereo not drawn) | -15.9% | 8.3% | 10.2% | 2.6% | 47.3% | 12.3%
CCOC(=O)c1c(NC(=O)/C=C/C(=O)O)sc(C)c1-c1ccc(Cl)cc1 | ? | 39.8µM* | -5.8% | -27.7% | 18.3% | -14.8%
CCC(Sc1ncccc1C(=O)O)C(=O)N1CCCC1 (stereo not drawn) | ? | 10.8% | 3.55µM* | -17.3% | 34.7% | 2.8%
COc1ccc(C=C2SC(=O)NC2=O)cc1OC | nt | 3.4% | -15.9% | -4.7% | 22.3% | nt
OC(COCc1ccccc1)COCc1ccccc1 | nt | 1.8% | 7.5% | 5.4% | 24.4% | nt
COc1ccc(C)cc1NS(=O)(=O)c1ccc2c3c(cccc13)C(=O)N2 | -20.7% | -113.9% | 56.2µM* | nt | -59.4% | nt
CCCn1c(SCC(=O)N2CCCCC2)nnc1-c1ccccn1 | 0.8% | nt | nt | nt | nt | 6.3%
Cc1ccccc1C(=O)Nc1cc2c(cc1N1CCOCC1)n(C)c(=O)n2C | 50.1µM* | -3.8% | -16.4% | nt | 7.0% | nt
CCOC(=O)CSc1nc(N)nc(C)c1Cl | -6.3% | ? | ? | 29.9µM* | 15.4% | 5.6%
Cc1cccc(N2CCN(C(=O)CN3CCSc4ccccc43)CC2C)c1 (stereo not drawn) | ? | 3.9% | 50.1µM* | nt | -15.4%[57 µM] | nt
Cc1nc(SCc2cccc(C(=O)O)c2)nc2c1CCCC2 | -17.4% | -4.7% | -0.8%[11.4 µM] | 26.7µM* | 2.7% | -3.8%
Cc1nc(-c2ccccc2)sc1-c1ccc(SCC(=O)Nc2ccc(F)cc2F)nn1 | -4.9% | 7.3% | 5.5% | nt | 53.5% | nt
O=C(Cn1cccc1C(=O)c1ccccc1)NCCc1ccc(Cl)cc1 | -7.0% | -17.1% | -27.5% | 23.8µM* | 20.5% | nt
S=C1Nc2ccccc2CS1 | nt | nt | nt | -14.8% | nt | nt
CCCS(=O)(=O)NC(=O)C1(C)CCN(C(=O)c2cc(F)cc(F)c2)C1 (stereo not drawn) | nt | nt | nt | -0.4% | nt | nt
O=[N+]([O-])c1cc(Cc2ccccc2)cc(C=Nc2ccc(N3CCOCC3)cc2)c1O | 39.8µM* | ? | 56.2µM* | 38.9% | ? | -12.9%
COC(=O)c1cc(NC(=O)c2c(Cl)cnn2C)cc(C(=O)OC)c1 | 2.9% | -9.6% | -9.4% | -11.0% | 23.4% | 9.5%

Screening data (PubChem BioAssay)
